In brackets after ≈: the same amount, converted by molar mass. The whole screen tested about 1,100 compounds, of which about 170 (15%) were called active. No rule for the calls is given here. Only a sample is shown.

A short description of this test: Mycobacterium tuberculosis H37Rv growth inhibition, confirmatory dose response, cytotoxicity (AID 1332).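 As to CC50: Vero cells exposed to compounds for 72 hours.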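 As to IC50: bacteria incubated 7 days before adding Alamar blue readout reagent.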 As to conditions: M. tuberculosis H37Rv growth inhibition; CC50: measured here: Vero cell cytotoxicity; IC50: measured here: IC50 H37Rv replicates.
What is called CC50 is the concentration that lowers cell viability or growth by half. A low value points to greater toxicity to the cells. In general, IC50 refers to the concentration that gives 50% inhibition. The low end stands for inhibition by little substance, the high end for a need for much substance. Regarding `CN(C)CC/C=C1\c2ccccc2CSc2ccccc21`, the CC50 is > 6 µg/mL, the IC50 is > 20 µg/mL and the compound was called inactive.
Take `CN(C)CCCOc1nn(Cc2ccccc2)c2ccccc12`: the IC50 was > 20 µg/mL and the call was inactive.
The like results for `CN(C)CCOC(c1ccccc1)c1ccccc1` were, in that order, > 20 µg/mL and “inactive”.
The like results for `CCOC(=O)[C@H](CCc1ccccc1)N[C@@H](C)C(=O)N1C(C(=O)O)C[C@@H]2CCC[C@@H]21` (stereo partly drawn) were, in that order, > 20 µg/mL and “inactive”.
Take `CN(C)CC/C=C1\c2ccccc2COc2ccccc21`: the IC50 is > 20 µg/mL and the compound was called inactive.
The like results for `CNCC(O)c1ccc(O)c(OC)c1` (stereo not drawn) were, in that order, > 20 µg/mL and “inactive”.
On to `C[C@H](NCCc1ccc(O)cc1)[C@H](O)c1ccc(O)cc1`, for which the IC50 was > 20 µg/mL and the result was inactive.
The like results for `CCN(CC)CCOC(=O)C(c1ccccc1)c1ccccc1` were, in that order, > 20 µg/mL and “inactive”.
In the case of `CCOC(=O)[C@H](CCc1ccccc1)N[C@@H](C)C(=O)N1CCC[C@H]1C(=O)O`, the IC50 is > 20 µg/mL and the compound was called inactive.
For the compound `Nc1ccc(S(=O)(=O)Nc2ccc(Cl)nn2)cc1`, the concentration for half-maximal inhibition (IC50) stood at 4.37 µg/mL (≈ 15.3 µM) and the result was active.
The like results for `CC(=O)NS(=O)(=O)c1ccc(N)cc1` were, in that order, > 20 µg/mL and “inactive”.
The like results for `Nc1ccc(S(=O)(=O)NC(=O)c2ccccc2)cc1` were, in that order, > 20 µg/mL and “inactive”.
In the case of `COc1ccc([C@@H]2CC(=O)c3c(O)cc(O)cc3O2)cc1O`, the IC50 is > 20 µg/mL and the outcome was inactive.
The like results for `CC(C)NC[C@@H](O)COc1cccc2ccccc12` were, in that order, > 20 µg/mL and “inactive”.
`NC(=O)c1ccc[n+]([C@@H]2O[C@H](COP(=O)([O-])OP(=O)(O)OC[C@H]3O[C@@H](n4cnc5c(N)ncnc54)[C@H](O)[C@@H]3O)[C@@H](O)[C@H]2O)c1`: the IC50 was > 20 µg/mL and the call was inactive.
The like results for `N=C(N=C(N)N)N1CCOCC1` were, in that order, > 20 µg/mL and “inactive”.
The like results for `CN1C[C@H](C(=O)N[C@]2(C)O[C@@]3(O)[C@@H]4CCCN4C(=O)[C@H](Cc4ccccc4)N3C2=O)CC2c3cccc4[nH]cc(c34)C[C@H]21` (stereo partly drawn) were, in that order, > 20 µg/mL and “inactive”.
The like results for `CCCCC1(COC(=O)CCC(=O)O)C(=O)N(c2ccccc2)N(c2ccccc2)C1=O` were, in that order, > 20 µg/mL and “inactive”.
Regarding `Clc1ccc(C(OCCN2CCCCC2)c2ccccc2)cc1` (stereo not drawn), the 50% cytotoxic concentration (CC50) is > 6 µg/mL, the IC50 was > 20 µg/mL and the compound was classed as inactive.
As for `Cc1ccnc(NS(=O)(=O)c2ccc(N)cc2)n1`, the IC50 was > 20 µg/mL and the compound was classed as inactive.
The like results for `Nc1ccc(S(=O)(=O)Nc2ccccn2)cc1` were, in that order, > 20 µg/mL and “inactive”.
With `Cc1[nH]ccc2c1[nH]c1cc(=O)ccc12`, the half-maximal cytotoxic concentration (CC50) is > 6 µg/mL, the IC50 was > 20 µg/mL and the result was inactive.
The like results for `CCOc1ccc(Cc2nccc3cc(OCC)c(OCC)cc23)cc1OCC` were, in that order, > 6 µg/mL, > 20 µg/mL and “inactive”.
For `Cc1c(N(C)CS(=O)(=O)O)c(=O)n(-c2ccccc2)n1C`, the half-inhibitory concentration (IC50) was > 20 µg/mL and the compound was classed as inactive.
On to `CNC(C)CCC=C(C)C` (stereo not drawn), for which the concentration for half-maximal inhibition (IC50) was > 20 µg/mL and the outcome was inactive.
The like results for `C=C1CC[C@H](O)C/C1=C/C=C1\CCC[C@]2(C)[C@@H]([C@H](C)CCCC(C)C)CC[C@@H]12` were, in that order, > 20 µg/mL and “inactive”.
The like results for `C[C@@H]1CCC[C@H](C)N1` were, in that order, > 20 µg/mL and “inactive”.
The like results for `CC(C)(C)NC[C@@H](O)COc1cccc2c1CCCC2=O` were, in that order, > 20 µg/mL and “inactive”.
`Nc1ccc(S(=O)(=O)Nc2ncccn2)cc1`: the half-inhibitory concentration (IC50) came out at 13.4 µg/mL (≈ 53.4 µM) and the outcome was active.
The like results for `Cc1cc(C)nc(NS(=O)(=O)c2ccc(N)cc2)n1` were, in that order, > 20 µg/mL and “inactive”.
The like results for `CN(C)[C@@H]1C(=O)C(C(=O)NCN2CCCC2)=C(O)[C@@]2(O)C(=O)C3=C(O)c4c(O)cccc4[C@@](C)(O)C3CC12` (stereo partly drawn) were, in that order, > 20 µg/mL and “inactive”.
For `Cc1noc(NS(=O)(=O)c2ccc(N)cc2)c1C`, the concentration for half-maximal inhibition (IC50) was 8.76 µg/mL (≈ 32.8 µM) and the compound was called active.
On to `NC[C@H]1O[C@H](OC2[C@@H](N)C[C@@H](N)[C@H](O)[C@H]2O[C@@H]2O[C@H](CO)[C@@H](O)[C@H]2O)[C@H](N)[C@@H](O)[C@@H]1O` (stereo partly drawn), for which the IC50 was > 20 µg/mL and the outcome was inactive.
The like results for `O=C1OC(CN2CCOCC2)CN1/N=C/c1ccc([N+](=O)[O-])o1` (stereo not drawn) were, in that order, > 20 µg/mL and “inactive”.
The like results for `CCCCc1cc2ccccc2c(OCCN(C)C)n1` were, in that order, 13.5 µg/mL (≈ 49.5 µM) and “active”.
The like results for `CCCCOc1cc(C(=O)NCCN(CC)CC)c2ccccc2n1` were, in that order, > 20 µg/mL and “inactive”.
Take `O=C1C(=O)c2ccccc2C(O)=C1C1CCC(c2ccc(Cl)cc2)CC1` (stereo not drawn): the 50% cytotoxic concentration (CC50) is > 6 µg/mL, the IC50 is 10.1 µg/mL (≈ 27.6 µM) and the compound was classed as active.
Regarding `CO[C@@]1(NC(=O)[C@H](C(=O)O)c2ccc(O)cc2)C(=O)N2C(C(=O)O)=C(CSc3nnnn3C)CO[C@@H]21`, the 50% inhibitory concentration (IC50) was > 20 µg/mL and the outcome was inactive.
The like results for `C[N+]1(C)C2CC[C@H]1CC(OC(=O)C(CO)c1ccccc1)C2` (stereo partly drawn) were, in that order, > 20 µg/mL and “inactive”.
In the case of `Clc1ccc(Cn2c(CN3CCCC3)nc3ccccc32)cc1`, the half-maximal inhibitory concentration (IC50) was 3.58 µg/mL (≈ 11 µM) and the compound was classed as active.
The like results for `CC1(C)OC(=O)NC1=O` were, in that order, > 20 µg/mL and “inactive”.
Regarding `COC1=CC(=O)C[C@@H](C)[C@]12Oc1c(Cl)c(OC)cc(OC)c1C2=O`, the CC50 is > 6 µg/mL, the IC50 was > 20 µg/mL and the compound was classed as inactive.
The like results for `CC(C)n1c(/C=C/[C@H](O)C[C@H](O)CC(=O)O)c(-c2ccc(F)cc2)c2ccccc21` were, in that order, 0.354 µg/mL (≈ 0.86 µM), > 20 µg/mL and “inactive”.

The record behind these values is PubChem BioAssay AID1332 (Southern Research Institute, 2008).
